{
  "source": "the supplement of paper PMC8728848",
  "binders": {"B1": {"name": "Epa23 (Candida glabrata) (protein)", "chain": "MGSSHHHHHHSSGLVPRGSHMIPNPFEGTINNFPSGCSPNHGLYNRGLTMELYNYSYIHPQSIQSYFNTSTLKKMEKGQCWDPSYLDVNYPRTGYKTHNRFAKVNGIDGILDFEFNPTRSCVPSKGQLPQNYNYPLQFTLSNFTMLLYGYFKPKVTAKHTFTIFADDLLFLNFGAGNAFDCCQQQDTIDDFGNYQAYALWGSDTQQNTLTVNLDANIYYPIRMFYNNRDFKGALNMYFTTDESNTKINDFSGYLFNIPDSSEGCPAHISYETECGNVSG"}},
  "test_in_all_cases": "glycan array binding signal (z-score within array); higher = stronger binding",
  "settings_in_all_cases": "glycan notation: IUPAC condensed, linker removed",
  "key": {"[1]": {"biological_target": "Fuc(a1-2)[GalNAc(a1-3)]Gal(b1-3)GlcNAc(b1-3)GalNAc", "summary_of_the_method": "(§1)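 The binding signal is a Z-score computed within each array. Data were drawn from 3228 arrays in the Consortium for Functional Glycomics database, restricted to those with a known protein sequence. Scores were averaged over arrays of the same protein sequence at different concentrations or buffers, and over linkers, and negative values can be taken as non-binding.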"}, "[2]": {"biological_target": "Fuc(a1-2)[GalNAc(a1-3)]Gal(b1-4)Glc", "summary_of_the_method": "as §1"}, "[3]": {"biological_target": "Fuc(a1-3)[Gal3S(b1-4)]GlcNAc6S", "summary_of_the_method": "as §1"}, "Gal(a1-3)Gal(b1-4)GlcNAc": {"biological_target": "Gal(a1-3)Gal(b1-4)GlcNAc", "summary_of_the_method": "as §1"}, "Gal(a1-6)Glc": {"biological_target": "Gal(a1-6)Glc", "summary_of_the_method": "as §1"}, "[4]": {"biological_target": "Gal(b1-3)GlcNAc(a1-6)Gal(b1-4)GlcNAc", "summary_of_the_method": "as §1"}, "[5]": {"biological_target": "Gal(b1-3)[Fuc(a1-4)]GlcNAc(b1-6)GalNAc", "summary_of_the_method": "as §1"}, "Gal(b1-4)Glc": {"biological_target": "Gal(b1-4)Glc", "summary_of_the_method": "as §1"}, "[6]": {"biological_target": "Gal(b1-4)GlcNAc(b1-2)Man(a1-3)[Gal(b1-4)GlcNAc(b1-2)Man(a1-6)][GlcNAc(b1-4)]Man(b1-4)GlcNAc(b1-4)[Fuc(a1-6)]GlcNAc", "summary_of_the_method": "as §1"}, "[7]": {"biological_target": "Gal(b1-4)GlcNAc(b1-2)Man(a1-6)[GlcNAc(b1-2)Man(a1-3)]Man(b1-4)GlcNAc(b1-4)GlcNAc", "summary_of_the_method": "as §1"}, "[8]": {"biological_target": "Gal(b1-4)GlcNAc(b1-2)Man(a1-6)[Man(a1-3)]Man(b1-4)GlcNAc(b1-4)GlcNAc", "summary_of_the_method": "as §1"}, "[9]": {"biological_target": "Gal(b1-4)GlcNAc(b1-2)[Gal(b1-4)GlcNAc(b1-6)]Man(a1-6)[Gal(b1-4)GlcNAc(b1-2)Man(a1-3)]Man(b1-4)GlcNAc(b1-4)GlcNAc", "summary_of_the_method": "as §1"}, "[10]": {"biological_target": "Gal(b1-4)GlcNAc(b1-3)Gal(b1-4)GlcNAc", "summary_of_the_method": "as §1"}, "[11]": {"biological_target": "Gal(b1-4)GlcNAc(b1-3)Gal(b1-4)GlcNAc(b1-2)Man(a1-3)[Gal(b1-4)GlcNAc(b1-3)Gal(b1-4)GlcNAc(b1-2)Man(a1-6)]Man(b1-4)GlcNAc(b1-4)GlcNAc", "summary_of_the_method": "as §1"}, "[12]": {"biological_target": "Gal(b1-4)GlcNAc(b1-3)Gal(b1-4)GlcNAc(b1-2)[Gal(b1-4)GlcNAc(b1-3)Gal(b1-4)GlcNAc(b1-6)]Man(a1-6)[Gal(b1-4)GlcNAc(b1-3)Gal(b1-4)GlcNAc(b1-2)Man(a1-3)]Man(b1-4)GlcNAc(b1-4)[Fuc(a1-6)]GlcNAc", "summary_of_the_method": "as §1"}, "[13]": {"biological_target": "Gal(b1-4)GlcNAc(b1-3)Gal(b1-4)GlcNAc(b1-3)Gal(b1-4)GlcNAc(b1-2)[Gal(b1-4)GlcNAc(b1-3)Gal(b1-4)GlcNAc(b1-3)Gal(b1-4)GlcNAc(b1-6)]Man(a1-6)[Gal(b1-4)GlcNAc(b1-3)Gal(b1-4)GlcNAc(b1-3)Gal(b1-4)GlcNAc(b1-2)Man(a1-3)]Man(b1-4)GlcNAc(b1-4)[Fuc(a1-6)]GlcNAc", "summary_of_the_method": "as §1"}, "[14]": {"biological_target": "Gal(b1-4)GlcNAc(b1-3)Gal(b1-4)GlcNAc(b1-3)Gal(b1-4)GlcNAc(b1-3)Gal(b1-4)GlcNAc(b1-2)Man(a1-3)[Gal(b1-4)GlcNAc(b1-3)Gal(b1-4)GlcNAc(b1-3)Gal(b1-4)GlcNAc(b1-3)Gal(b1-4)GlcNAc(b1-2)Man(a1-6)]Man(b1-4)GlcNAc(b1-4)GlcNAc", "summary_of_the_method": "as §1"}, "[15]": {"biological_target": "Gal(b1-4)GlcNAc(b1-3)Gal(b1-4)GlcNAc(b1-3)Gal(b1-4)GlcNAc(b1-3)Gal(b1-4)GlcNAc(b1-2)[Gal(b1-4)GlcNAc(b1-3)Gal(b1-4)GlcNAc(b1-3)Gal(b1-4)GlcNAc(b1-3)Gal(b1-4)GlcNAc(b1-6)]Man(a1-6)[Gal(b1-4)GlcNAc(b1-3)Gal(b1-4)GlcNAc(b1-3)Gal(b1-4)GlcNAc(b1-3)Gal(b1-4)GlcNAc(b1-2)Man(a1-3)]Man(b1-4)GlcNAc(b1-4)[Fuc(a1-6)]GlcNAc", "summary_of_the_method": "as §1"}, "[16]": {"biological_target": "Gal(b1-4)GlcNAc(b1-3)Gal(b1-4)GlcNAc(b1-3)Gal(b1-4)GlcNAc(b1-3)Gal(b1-4)GlcNAc(b1-3)Gal(b1-4)GlcNAc(b1-2)Man(a1-3)[Gal(b1-4)GlcNAc(b1-3)Gal(b1-4)GlcNAc(b1-3)Gal(b1-4)GlcNAc(b1-3)Gal(b1-4)GlcNAc(b1-3)Gal(b1-4)GlcNAc(b1-2)Man(a1-6)]Man(b1-4)GlcNAc(b1-4)GlcNAc", "summary_of_the_method": "as §1"}, "[17]": {"biological_target": "Gal(b1-4)GlcNAc(b1-3)Gal(b1-4)GlcNAc(b1-3)Gal(b1-4)GlcNAc(b1-3)Gal(b1-4)GlcNAc(b1-3)Gal(b1-4)GlcNAc(b1-2)Man(a1-3)[Gal(b1-4)GlcNAc(b1-3)Gal(b1-4)GlcNAc(b1-3)Gal(b1-4)GlcNAc(b1-3)Gal(b1-4)GlcNAc(b1-3)Gal(b1-4)GlcNAc(b1-2)Man(a1-6)]Man(b1-4)GlcNAc(b1-4)[Fuc(a1-6)]GlcNAc", "summary_of_the_method": "as §1"}, "[18]": {"biological_target": "Gal(b1-4)GlcNAc(b1-3)Gal(b1-4)GlcNAc(b1-3)Gal(b1-4)GlcNAc(b1-3)Gal(b1-4)GlcNAc(b1-3)Gal(b1-4)GlcNAc(b1-2)[Gal(b1-4)GlcNAc(b1-3)Gal(b1-4)GlcNAc(b1-3)Gal(b1-4)GlcNAc(b1-3)Gal(b1-4)GlcNAc(b1-3)Gal(b1-4)GlcNAc(b1-6)]Man(a1-6)[Gal(b1-4)GlcNAc(b1-3)Gal(b1-4)GlcNAc(b1-3)Gal(b1-4)GlcNAc(b1-3)Gal(b1-4)GlcNAc(b1-3)Gal(b1-4)GlcNAc(b1-2)Man(a1-3)]Man(b1-4)GlcNAc(b1-4)[Fuc(a1-6)]GlcNAc", "summary_of_the_method": "as §1"}, "[19]": {"biological_target": "Gal(b1-4)GlcNAc(b1-6)Gal(b1-4)GlcNAc", "summary_of_the_method": "as §1"}, "[20]": {"biological_target": "Gal(b1-4)GlcNAc(b1-6)GalNAc", "summary_of_the_method": "as §1"}, "Gal3S4S(b1-4)GlcNAc": {"biological_target": "Gal3S4S(b1-4)GlcNAc", "summary_of_the_method": "as §1"}, "Gal6S(b1-4)Glc": {"biological_target": "Gal6S(b1-4)Glc", "summary_of_the_method": "as §1"}, "Gal6S(b1-4)Glc6S": {"biological_target": "Gal6S(b1-4)Glc6S", "summary_of_the_method": "as §1"}, "Gal6S(b1-4)GlcNAc": {"biological_target": "Gal6S(b1-4)GlcNAc", "summary_of_the_method": "as §1"}},
  "note": "The sample as a whole holds a higher share of the strongest signals than the screen did.",
  "data": [
    {"binder": "B1", "values": [
      {"measurement": "glycan array binding signal (z-score)", "setting": "[1]", "result": -0.229},
      {"measurement": "glycan array binding signal (z-score)", "setting": "[2]", "result": -0.234},
      {"measurement": "glycan array binding signal (z-score)", "setting": "[3]", "result": -0.161},
      {"measurement": "glycan array binding signal (z-score)", "setting": "Gal(a1-3)Gal(b1-4)GlcNAc", "result": -0.008},
      {"measurement": "glycan array binding signal (z-score)", "setting": "Gal(a1-6)Glc", "result": -0.007},
      {"measurement": "glycan array binding signal (z-score)", "setting": "[4]", "result": -0.078},
      {"measurement": "glycan array binding signal (z-score)", "setting": "[5]", "result": -0.177},
      {"measurement": "glycan array binding signal (z-score)", "setting": "Gal(b1-4)Glc", "result": -0.134},
      {"measurement": "glycan array binding signal (z-score)", "setting": "[6]", "result": -0.232},
      {"measurement": "glycan array binding signal (z-score)", "setting": "[7]", "result": -0.223},
      {"measurement": "glycan array binding signal (z-score)", "setting": "[8]", "result": -0.182},
      {"measurement": "glycan array binding signal (z-score)", "setting": "[9]", "result": 0.12},
      {"measurement": "glycan array binding signal (z-score)", "setting": "[10]", "result": 0.139},
      {"measurement": "glycan array binding signal (z-score)", "setting": "[11]", "result": 0.484},
      {"measurement": "glycan array binding signal (z-score)", "setting": "[12]", "result": 2.44},
      {"measurement": "glycan array binding signal (z-score)", "setting": "[13]", "result": 3.33},
      {"measurement": "glycan array binding signal (z-score)", "setting": "[14]", "result": 2.62},
      {"measurement": "glycan array binding signal (z-score)", "setting": "[15]", "result": 3.79},
      {"measurement": "glycan array binding signal (z-score)", "setting": "[16]", "result": 3.01},
      {"measurement": "glycan array binding signal (z-score)", "setting": "[17]", "result": 2.83},
      {"measurement": "glycan array binding signal (z-score)", "setting": "[18]", "result": 4.71},
      {"measurement": "glycan array binding signal (z-score)", "setting": "[19]", "result": 1.43},
      {"measurement": "glycan array binding signal (z-score)", "setting": "[20]", "result": 0.008},
      {"measurement": "glycan array binding signal (z-score)", "setting": "Gal3S4S(b1-4)GlcNAc", "result": -0.241},
      {"measurement": "glycan array binding signal (z-score)", "setting": "Gal6S(b1-4)Glc", "result": 6.7},
      {"measurement": "glycan array binding signal (z-score)", "setting": "Gal6S(b1-4)Glc6S", "result": 11.8},
      {"measurement": "glycan array binding signal (z-score)", "setting": "Gal6S(b1-4)GlcNAc", "result": 5.69}
    ]}
  ]
}
